Assays:
Assay in all cases: PBM binding z-score (relative to random genomic background probes); higher = stronger binding; sequences stand for … in GC…GCGATTGACAGCGTAGAATGAAGG
[1] = system: RARb homodimer (NR concentration 270 nM)
How it was run: (§1)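 For binding z-scores, the reference was random background probes on custom Agilent 4×180K protein-binding microarrays. These arrays were incubated 1 h with ligand-free nuclear receptor dimers in PBS pH 7.4, 2% milk, 0.02% Triton X-100, 1 mM DTT, 0.2 mg/mL BSA and 0.4 mg/ml salmon testes DNA. Fluorescence was scanned after antibody detection of each partner (one per run) and regression-normalized.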

[2] = system: RARg:RXRa (NR concentration 270 nM, RXRa partner concentration 90 nM)
How it was run: as §1

[3] = system: RARg homodimer (NR concentration 270 nM)
How it was run: as §1

[4] = system: RXRa DBDmut IVT, anti-RXR (DBD mutation: RXRa K156A/R161A, NR concentration 90 nM)
How it was run: as §1

[5] = system: RXRa homodimer (NR concentration 180 nM)
How it was run: as §1

[6] = system: THRa:RXRa (NR concentration 90 nM, RXRa partner concentration 90 nM)
How it was run: as §1

[7] = system: THRa homodimer (NR concentration 90 nM)
How it was run: as §1

[8] = system: VDR homodimer (NR concentration 270 nM)
How it was run: as §1

Sequence	PBM binding z-score [1]	PBM binding z-score [2]	PBM binding z-score [3]	PBM binding z-score [4]	PBM binding z-score [5]	PBM binding z-score [6]	PBM binding z-score [7]	PBM binding z-score [8]
ACTATTAGTTGACTTAGTGCAACCGATACGACGC	0.207	0.552	0.65	0.565	0.369	0.0819	-0.158	0.241
CAAACTAGATCACCGGAAGGTCAAAGTCCGCATG	4.03	4.08	2.88	0.674	3.47	2.76	1.06	2.12
TCATATAAGTAATACAGGTGAAAGTCGGCATCTA	0.481	0.675	0.621	2.03	1.42	0.662	0.191	0.605
GGAACGAGGGCAAAGTGGATAGCATCTGTCGACG	1.05	1.54	1.53	2.28	1.21	0.965	-0.332	1.01
CCGAGTAGGTTATGGGGCATTAAGGCAACGGTGA	1.08	0.561	0.543	-0.314	0.65	0.981	0.598	0.0646
GCTTGTAGAGCAAGGTTAAGAAAGACTAAGCTAA	-0.118	0.204	0.162	-0.22	0.282	0.745	-1.02	-0.25
ATGTCTAGGTAACAAGTTCAGTGAAAGAGAGGAC	1.85	1.29	1.35	0.903	0.727	1.56	0.576	2.23
CCAGACAGGTGAAAGGAAACTCAGTCTGGTACGC	-0.0541	0.0543	0.198	-0.167	0.41	-0.104	-0.669	-0.334
ATATGTAGCTTAGCTGGGGTCATTCAGACTAGGC	3.13	3.19	2.02	1.54	5.09	3.92	2.85	3.19
CGTCCAAGGTCAGCAAGTCAGTGAAAGCGACGTG	3.99	5.01	6	2.5	4.02	3.42	1.67	1.03
CGTCCAAGGTCAAGGTCAGAGAAAGAGACTCGAA	4.83	6.78	7.97	3.66	6.72	4.16	3.41	3.04
ATCTCTAGGTAATGATAGTTCAGTGAATGCAAAT	0.921	0.493	0.864	0.246	0.462	0.79	0.35	0.644
CCCACTGGGCCACGAAAGGTCATTGATTCAGTGA	4.6	4.7	4.33	-0.145	4.87	4.11	1.09	2.4
CCGACTGGGGTAGAAAGGTTACCATACCATCCGG	2.13	1.97	1.04	-1.26	2.35	1	-0.443	-0.2
CTTTACGGGTCACTGACAGGTTATAGCATTTGGA	3.58	6.21	5.08	2.54	5.93	3.18	0.855	1.15
GCTGACGGGTCAAAGGTTATAGCATGAATAGAAT	3.04	6.46	4.08	1.66	9.14	3.85	-0.263	0.919
CGTCCTAGGTCAATGCTAGGTCAGTGAAAGCATT	4.16	6.16	5.14	1.83	2.57	3.94	1.73	0.909
ACATACAGGTGATGAAGGTAACTCAGGCTATCAT	0.492	0.787	0.615	0.27	0.874	1.16	0.135	0.174
AAAATGAGGTTACCAAAGATCAGGGAAACGCTTG	0.885	2.37	1.81	1.54	2.93	3.06	0.766	0.152

Sequence	PBM binding z-score [1]	PBM binding z-score [2]	PBM binding z-score [3]	PBM binding z-score [4]	PBM binding z-score [5]	PBM binding z-score [6]	PBM binding z-score [7]	PBM binding z-score [8]
GTTCGGAGGACAAGGTCAGAGCTTTGTCCGTAGA	2.99	2.91	3.51	0.7	1.91	3.06	1.52	0.65
CGTCCAAGGACAGCAGGTCAGTGAAAGCGACGTG	2.36	1.72	2.06	0.0474	0.679	2.46	0.788	-0.264
CAAACTAGGTCACGAATGGTCAAAGTCGAATGAC	3.87	4.77	5.18	1.61	3.82	3.74	1.51	0.784
CCCACTGGGGCATAAGGTTACCATAAGCCAGCCC	1.49	1.56	1.09	-1.4	1.07	1.92	1.01	-0.364
TCTTGTAGATCAAAAGAGGTTAAGAAAGTGCGCT	0.976	0.867	0.449	0.343	1.35	2.6	-0.614	0.274
CGTCAAAGTTCAACTAAGGTAGCGTAAAGCACGC	4.16	5.74	6.39	4.42	4.96	5.06	0.699	4.01
ACAGACAGGTGATGTAGGTAACTCAGGCTATCAT	0.224	0.333	0.539	-0.0727	0.19	0.566	-0.00745	-0.512
CGAACGAGGCCATGAGTTGATAGCAAATGCCGAT	0.354	0.599	0.821	0.851	0.328	0.837	-0.151	0.777
TCGAATAGGTTAGTCGGGGCATTCAGCCAACATA	0.708	0.415	0.436	0.913	0.583	1.46	0.0462	0.528
TCTAGTTGGTCAAAGGTCATACACTCGAAATGCG	5.06	6.94	5.49	2.31	8.07	4.15	1.94	3.4
TCTAGTAGGTTACCAATGGGGCATTCAGCTTTCT	0.934	1.47	0.705	1.13	0.88	0.163	-0.277	0.254
AGAATGAGGTTATTAAGATCAGGGACTTGCGGTC	0.973	1.12	0.814	1.92	1.82	2.09	0.617	1.36
TCCTGTAGATCAAAGGTTAAGAAAGCCGAAGCCT	1.39	1.89	0.87	0.61	3.17	1.24	-0.54	-0.182
TCATATAGGTAATACAGGTGAAAGTTGGCATCTA	0.923	1.02	0.788	1.86	1.69	1.19	0.467	0.572
CAAACTAGGTCAAGAGGCCAAAGTCCGCTTCCCG	3.79	4.65	4.83	1.85	2.98	2.75	0.986	1.03
ATATTTAGGTTAGCTGGGGTCATTCAGACTAGGC	3.93	4.05	3.26	2.19	5.09	5.1	4.01	6.12
CCTCGGAGGAAAGAAGGTCAGAGCTGTCCGCTTT	2.71	1.88	1.67	0.0436	1.44	1.93	-0.547	0.00914
CACGAAAGGTCGTGCTCAGGTGAGTATACCAAAC	2.88	5.37	4.66	2.24	5.36	3.96	1.18	1.46
AGAATGAGGTTAAGAACAGGGAAACAGAATACAT	1.14	1.96	1.4	0.678	2.42	2.25	0.727	0.533

Sequence	PBM binding z-score [1]	PBM binding z-score [2]	PBM binding z-score [3]	PBM binding z-score [4]	PBM binding z-score [5]	PBM binding z-score [6]	PBM binding z-score [7]	PBM binding z-score [8]
ATATGTAGGTTACGGGTCATTCAGGTTGGTTCGC	3.24	3.35	2.58	1.69	4.31	3.15	1.49	3.37
AATACAGGGTCATCGTAGGCCAGGGTACGCACAG	3.72	5.54	5.21	3.32	6.38	4.57	1.69	3.9
CCGACTGGGCCATAAGGTTACCATAAGCCAGCCC	1.25	0.915	0.48	-0.727	0.767	2	1.52	-0.224
CCTACTGGGCCATTCAGAGGTCATAGATCATATG	3.97	4.15	2.99	0.411	3.98	3.27	1.4	2.6
CCTTACGGGTCCAGGTTATAGCACGGGTGGTACG	0.293	-0.0416	0.158	-0.824	0.106	0.171	0.291	0.862
TCTAGCAGGCCAGAGGTTCACTCAAGAGGTACGG	0.483	0.466	0.306	0.415	0.756	0.0642	-0.939	1.54
AGAATGAGGTTACCAAAGCTCAGGGAAACGCTTG	0.544	1.91	1.54	1.04	2.62	2.83	0.864	-0.0119
TTACCAAGGTGAAAGGTCGTTCATGCACGCCTTG	2.8	4.33	2.27	0.778	5.93	3.24	0.876	1.96
CTACCAAGGTGAACAAGCTCGTTGATTACTATTC	0.567	0.606	0.761	0.373	0.526	1.63	0.878	-0.237
CCTAGTCGGTCAAGGTCACACACGCTATAGGTAC	4.9	5.15	5.64	2.13	4.64	4.26	4.28	3.91
TAGCCTAGGTCATCGGGCCAGTATAGTACGCATC	3.22	4.32	4.38	0.957	3.29	2.96	1.16	0.811
AGAATGAGTTTACCAAAGATCAGGGAAACGCTTG	-0.757	-0.0513	0.236	3	0.272	-0.103	-0.687	1.78
TATATAGGGTCAAAGGCCAGAGTACGAATGTCGA	3.73	5.52	5.07	3.21	6.74	3.92	1.41	2.45
ACTACCAGGCCAAGTTTGGGTCACTCAAACAAAG	2.49	2.52	1.72	0.137	0.944	2.86	1.72	0.598
ATCTCTAGGTAACAAGCTCAGTGAAAGAGAGGAC	0.444	0.352	0.494	-0.305	0.272	1	0.56	-0.048
CGAACTAGGTCATAGACAGGACAGTGAATAGTAA	2.43	4.2	4.11	1.6	3.32	2.62	0.586	0.676
CCTTACGGGACAAGGTTATAGCACGGGTGGTACG	1.07	1.07	0.894	-0.464	1.35	1.08	0.341	0.555
CGTCAAAGTTCAAGGTAACGTAGCAGAAAGCAGC	3.85	5.5	6.15	4.38	4.75	3.01	1.09	3.26
CCGAGTAGGTTATGGTGCATTCAGGCAACGGTGA	1.06	0.337	0.381	0.527	0.5	0.6	0.468	0.619
